Experimental data published in PubChem BioAssay AID1307 (SRMLSC, 2008).
Fewer than 10 of roughly 1,200 compounds were called active.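 How the source made its calls: active means inhibition reaching a set limit at one or more tested concentrations; inactive means inhibition under that limit at every dose.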 The list is a sample of the results. Potency and affinity values are given separately.

Experiment: RAM pathway signaling blockade in S. cerevisiae – dose response (AID 1307);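 further: 0% = DMSO vehicle wells and 100% = 10 µM 1-NA-PP1 control; higher inhibition means more yeast growth since RAM block rescues cells from 5-FOA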
Conditions: S. cerevisiae RAM network URA3 reporter, 5-FOA growth OD615, stronger effect = higher value, yeast express analog-sensitive mutant Cbk1 kinase; at 100 µM unless noted

Max inhibition, inactive:
Cc1ccc(NC(=O)COC(=O)CCC(=O)c2ccc(C(C)(C)C)cc2)c([N+](=O)[O-])c1 2.67% [at 0.196 µM], CCOC(=O)c1sc(NC(=O)CCCn2nc([N+](=O)[O-])cc2C)c(C(=O)OCC)c1C 4.45% [at 0.782 µM], CCCCCCCCNC(=O)/C(C#N)=C/c1ccc(SC)cc1 5.43%, CCOC(=O)C(C)(C)N(Cc1cccc(C)c1)S(=O)(=O)c1cccc([N+](=O)[O-])c1 2.41% [at 50 µM], O=C(Nc1ccccc1-c1nnc(SCc2ccccc2)o1)c1ccccc1 4.39% [at 3.125 µM], Cc1ccc(-n2c(O)c(/C=N/c3ncn[nH]3)c3ccccc3c2=O)cc1 10.6%, COc1ccc(/C=C(\C#N)C(=O)NCCc2ccccc2)cc1OCc1ccccc1 4.42% [at 1.563 µM], CCOC(=O)C1=C(c2ccccc2)N=c2s/c(=C\c3cc(OC)c(OC)c(OC)c3)c(=O)n2C1c1cccs1 (stereo not given) 14.2%, O=C(COC(=O)c1cc(Cl)ccc1[N+](=O)[O-])NCc1ccc(Cl)cc1Cl 4.62% [at 1.563 µM], C=CCSc1nnc(CCCCCN2C(=O)c3cccc4cccc(c34)C2=O)o1 6.81%, Cc1ccc(/C=C/c2ccc(=O)n(Cc3ccccc3Cl)n2)cc1 3.92% [at 3.125 µM], O=C(/C=C/c1cccc(C(F)(F)F)c1)Nc1cccc(C(F)(F)F)c1 2.77% [at 12.5 µM], COc1ccc(C(=O)/C=C/c2ccc(OC)c(COc3ccccc3F)c2)cc1 3.26% [at 12.5 µM], S=C(NCCC(c1ccccc1)c1ccccc1)Nc1ccccc1Cl 2.81%, Cc1ccc(NC(=O)Cc2ccc(Cl)c(Cl)c2)cc1S(=O)(=O)N(C)C 1.65%, CCN(CC)S(=O)(=O)c1cccc(C(=O)OCC(=O)c2ccc3c(c2)OCCO3)c1 3.81% [at 6.25 µM], CC(C)Cn1c(N)c(-c2nc(C(C)C)c(C(=O)c3ccccc3F)s2)c(=O)n(C)c1=O 7.65%, COc1cccc(CN(Cc2ccccc2F)S(=O)(=O)c2ccc(S(=O)(=O)NCc3ccccc3)cc2)c1 4.33%, COc1cccc(CN(Cc2ccco2)C(c2ccc(F)cc2)c2nnnn2C(C)(C)C)c1 (stereo not given) 5.18%, O=C(COC(=O)c1ccc(CSc2ccc(Cl)cc2)cc1)Nc1ccccc1 4.59%, CCOC(=O)c1c(-c2ccc(OC)cc2)csc1NC(=O)CSc1ccccc1 5.06%, C=C(C)CNC(=S)Nc1nc2c(cc1C(=O)OCC)CCCC2 2.44% [at 25 µM], COC(=O)c1cc(=O)n(CCc2ccccc2)c(=Nc2ccc(F)cc2)s1 4.08% [at 50 µM], O=C(O)CSc1nc(-c2ccc(Cl)cc2)nc2c1oc1ccccc12 6.31% [at 50 µM], COc1ccc(OC)c(NC(=O)C(Sc2ccccc2)c2ccccc2)c1 (stereo not given) 4.44% [at 50 µM], O=C(Nc1ccccc1-c1nnc(SCc2ccccc2Cl)o1)c1ccccc1 2.67% [at 50 µM], Cc1ccccc1N1C(=O)CC1(C#N)c1ccc(OCc2ccccc2)cc1 (stereo not given) 3.12% [at 50 µM], O=C(CC12CC3CC(CC(C3)C1)C2)NC(=S)NCc1ccco1 5.22% [at 50 µM], Cc1ccc(Cl)cc1N1CCN(S(=O)(=O)c2ccc3[nH]c(=O)c(=O)[nH]c3c2)CC1 4.39%, O=C(CCCSc1nc2ccccc2[nH]1)Nc1nnc(-c2ccccc2)o1 1.46% [at 1.563 µM], Cc1cc(NC(=O)COC(=O)C(Nc2ccc(C(F)(F)F)cc2Cl)C(C)C)no1 (stereo not given) 3.28% [at 12.5 µM], Cc1ccccc1NC(=O)CCCSc1nc2ccccc2s1 1.4% [at 25 µM], O=C(OC(C(=O)Nc1cccc(C(F)(F)F)c1)c1ccccc1)C1CCCCC1 (stereo not given) 3.65% [at 50 µM], C=CCOc1c(Br)cc(CNc2ccc(NC(=O)C(C)C)c(OC)c2)cc1OCC 2.15% [at 3.125 µM], COc1ccccc1-n1c(COc2ccccc2-c2ccccc2)nnc1SCC(=O)c1c(N)n(C)c(=O)n(C)c1=O 11.9%, COc1ccc(Br)cc1C(=O)Nc1ccccc1-c1ccccc1 6.2% [at 50 µM], CCCC[C@@H]1C[C@H]1[C@@H](NC(=O)c1ccccc1)c1ccccc1C(F)(F)F 3.06%, CCOc1ccccc1NC(=O)C(OC(=O)c1cc(C)oc1C)c1ccccc1 (stereo not given) 4.82%, Cc1ccccc1Oc1ccc(-c2nc(N)nc(N)n2)cc1 3.9%, O=S(=O)(c1ccccc1F)N(Cc1ccco1)Cc1nnc(-c2ccccc2Br)o1 2.49% [at 1.563 µM], Cc1ccc(C)c(N2CCN(C(=O)c3ccc(Cn4c(=S)[nH]c5ccc(N6CCOCC6)cc5c4=O)cc3)CC2)c1 5.67%, CCOC(=O)C(C)Sc1nc2c(c(-c3cccs3)c1C#N)CCC2 (stereo not given) 3.89% [at 50 µM], Cc1ccc(OCc2nnc(SCC(=O)Nc3ccc4c(c3)OCCO4)n2Cc2ccco2)cc1 0.12% [at 0.782 µM], COC(=O)c1ccc(CSc2nc(-c3ccco3)cc(C(F)(F)F)n2)o1 5.27%, CCCCOc1nc2ccccc2nc1C(C#N)C(=O)NC1CCCCC1 (stereo not given) 4.45%, COc1ccc(-c2ccc(-c3noc(C4CCCCC4)n3)c(OC)n2)cc1 3.89% [at 50 µM], O=C(CSc1nc2ccccc2s1)CSc1nc2ccccc2s1 5.31%, O=C(Nc1ccccc1Cl)c1cccc(COc2cc(Cl)ccc2Cl)c1 2.59%, COc1ccc(Cc2nc(-c3ccc(-n4cccc4)cc3)no2)cc1OC 5.67%, CCCCOc1cccc(C(=O)NC(=S)Nc2cccc(C(F)(F)F)c2)c1 4.25%
